The term inhibition denotes the relative decrease from the control value, in per cent.

Structures are written as SMILES. Out of some 340,000 compounds screened, about 260 (0.076%) were called active.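 Rule for the calls: active = highest replicate inhibition at or above 60% at 9 µM, even if other replicates fall short; inactive = all replicates below 60% inhibition.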 The list comes from a sample in which actives are over-represented; it also holds similar structures and randomly drawn compounds.

In this assay the test system is Kaposi's sarcoma herpesvirus LANA C-terminal domain (residues 932-1162) DNA binding. Nature of the assay: blockers of LANA C-terminal domain DNA interaction – biochemical, fluorescence polarization, FAM-LBS DNA, MBP-C-LANA, single point, primary screen (AID 504423).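 Note: 0% = neutral control wells and 100% = 4 µM acridine orange control.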 Conditions: at 9 µM, active compounds read high.
Consider `S=c1[nH]ccn1-c1ccc(Cl)cc1`, for which the inhibition was -5.31% (inactive).

As for `CN1C(c2ccc(F)cc2)=CS/C1=C(/C#N)c1nnc2n1-c1ccccc1SC2`, the inhibition was 1.32% (inactive).

In the case of `Cc1cc2nc(SCCN3CCOCC3)[nH]c2cc1C`, the inhibition was -0.479% (inactive).

With `CCN(CC)CCCC(C)n1c2nc(=O)[nH]c(=O)c-2nc2cc(Cl)ccc21` (configuration not stated), the inhibition was 167% (active).

With `CCCN(CCC)C(=O)C1c2ccccc2Oc2ccccc21`, the inhibition was 88.3% (active).

On to `COC(=O)c1ccc([C@@H](O)[C@H](C)C(=O)CC(=O)OC(C)(C)C)cc1`, for which the inhibition was 2.15% (inactive).

For `COc1ccc(Cc2nnc(SCC(=O)c3cccc([N+](=O)[O-])c3)n2C)cc1`, the inhibition was 0.228% (inactive).

On to `Cc1cc(C#N)c(SCC(N)=O)nc1-c1ccc(F)cc1`, for which the inhibition was -0.398% (inactive).

`COc1cccc2c1C(=O)c1c(O)c3c(c(O)c1C2=O)CC(O)(C(C)=NNC(=O)c1ccc(Cl)c(Cl)c1)CC3OC1CC(N)C(O)C(C)O1` (configuration not stated): the inhibition is 102% (active).

Take `O=C(NCCCc1ccccc1)C(=O)c1c[nH]c2ccccc12`: the inhibition is 1.71% (inactive).

On to `CS(=O)(=O)N1CCC(C(=O)N2CCN(c3ccccc3)CC2)CC1`, for which the inhibition was -0.437% (inactive).

Turning to `C=CC1=C(C(=O)O)N2C(=O)[C@@H](NC(=O)/C(=N/OCC(=O)O)c3csc(N)n3)[C@H]2SC1`, the inhibition is 95.4% (active).

As to `CCOC(=O)C1=C(O)/C(=C/c2cc(C)n(-c3ccccc3)c2C)N=C1C`, the inhibition was 73.6% (active).

As to `O=C1C=C(c2cccc(Cl)c2O)C[C@@H](c2ccc(F)cc2)C1`, the inhibition is 0.749% (inactive).

Regarding `COc1cc(/C=C(\C#N)C(=O)Nc2ccc3ccccc3c2)c([N+](=O)[O-])cc1OC`, the inhibition is -1.48% (inactive).

Turning to `CC12CCC(C(=O)N(CCC#N)CCC#N)(CC1=O)C2(C)C` (configuration not stated), the inhibition is 0.103% (inactive).

With `Cc1cc(C)c(CN2CCN(C(=O)Cn3ccc(NC(=O)OCc4ccccc4)nc3=O)CC2)c(C)c1`, the inhibition is 1.66% (inactive).

Turning to `CCN(CC(=O)NC(C)C)C(=O)CCNC(=O)c1ccc(Cl)cc1`, the inhibition was -0.0284% (inactive).

Consider `COc1ccc(C2CC(=O)Oc3ccc(C(C)(C)C)cc32)cc1` (configuration not stated), for which the inhibition was -0.823% (inactive).

`COc1cccc(CNC(=O)C2CCCN(c3ncnc4c3nc3n4CCCCC3)C2)c1` (configuration not stated): the inhibition was 0.109% (inactive).

For the compound `CCCCCNC(=O)C1c2ccccc2Oc2ccccc21`, the inhibition was -0.323% (inactive).

As for `CCCn1nc(NC(=O)C(C)C)c2cc3cc(OC)ccc3nc21`, the inhibition was -1.15% (inactive).

As to `S=C(Nc1cccc(Br)c1)N1CCn2cccc2C1c1cccnc1` (configuration not stated), the inhibition was 0.461% (inactive).

For the compound `COc1ccc(NS(=O)(=O)c2ccc(C)c(C(=O)N(C)Cc3ccc(OC)cc3OC)c2)cc1`, the inhibition is 28.6% (inactive).

Take `CC(C)c1ccc(C=NNc2ccc([N+](=O)[O-])cn2)cc1`: the inhibition is -4.43% (inactive).

For `CCn1c(=S)sc2c(=O)n(CC(=O)Nc3cccc(Br)c3)c(C)nc21`, the inhibition is -0.393% (inactive).

In the case of `CN(C)/C=C(/C(=O)c1ccccc1Cl)S(C)(=O)=O`, the inhibition is 0.122% (inactive).

For `Cc1cc(C)n2nc(C(=O)OCC(=O)N(C)CC(=O)Nc3ccc(F)cc3)nc2n1`, the inhibition was 0.686% (inactive).

Regarding `Clc1ccc(C2=CSC3=Nc4cccc5cccc(c45)N23)cc1`, the inhibition was 0.203% (inactive).

As for `CCOC(=O)C(C)N(c1ccccc1Cl)S(C)(=O)=O` (configuration not stated), the inhibition is 1.82% (inactive).

With `Cc1ccsc1C(=O)N[C@@H](C)c1nnc2ccccn12`, the inhibition was 1.44% (inactive).

As to `Nc1ccc2nc3c(=O)[nH]c(=S)[nH]c3nc2c1`, the inhibition was 81% (active).

Consider `CCCOc1ccc(Cc2c(O)nc(N)[nH]c2=O)cc1C`, for which the inhibition is 3.16% (inactive).

Regarding `Cc1nc(C)c2c(c1C(F)(F)F)-c1ccccc1C2(F)F`, the inhibition is 1.49% (inactive).

In the case of `Cc1c(N=Nc2ccc(N(C)C)cc2)c(=O)n(-c2ccccc2)n1C`, the inhibition was -5.21% (inactive).

On to `COc1ccc(C(=O)Nc2ccc(C(=O)NCC3CCCO3)cc2)c(OC)c1OC` (configuration not stated), for which the inhibition was 2.3% (inactive).

Regarding `COC(=O)Cc1c(-c2[nH]c3ccccc3c2CC(=O)OC)[nH]c2ccccc12`, the inhibition was 1.73% (inactive).

With `Cc1cccc(-c2nc3c(c(SCC(=O)N4CCOCC4)n2)CCCC3)c1`, the inhibition was -0.478% (inactive).

As to `Cc1cc(/C=N/NC(=O)CC2(C)OCCO2)c(C)n1-c1ccc(Cl)c(Cl)c1`, the inhibition was 0.73% (inactive).

`COC(=O)Cn1c(=NC(=O)CSCC(=O)Nc2cc(C)on2)sc2ccccc21`: the inhibition is 1.43% (inactive).

Consider `Cc1cc(C)nc(NNC2=CC(=O)CC(C)(C)C2)n1`, for which the inhibition was 2.32% (inactive).

In the case of `Oc1ccc(-c2nc3ccccc3nc2-c2ccc(O)cc2O)c(O)c1`, the inhibition was 2.95% (inactive).

For the compound `Cc1cc(C)c(S(=O)(=O)c2ccc(F)cc2C)c(=O)[nH]1`, the inhibition was -0.026% (inactive).

As for `O=C(C[n+]1cc(Br)cc2ccccc21)c1ccc(F)cc1`, the inhibition is 4% (inactive).

Regarding `COc1ccc([C@@H]2[C@@H]3C(=O)N(C(C)(C)C)C(=O)[C@@H]3[C@]3(Cc4ccccc4)C(=O)N(c4cccc(Br)c4)C(=O)N23)cc1`, the inhibition is 0.113% (inactive).

As to `Cc1ccc(S(=O)(=O)/N=C(\N)c2ccc(F)cc2)cc1`, the inhibition is -0.0435% (inactive).

As to `O=C(c1ccc(F)cc1)C1CCN(Cc2cn[nH]c2-c2ccccc2)CC1`, the inhibition was 1.59% (inactive).

For `COc1cc(C(=O)NCc2ccc3c(c2)cc(C)n3C)cc(OC)c1OC`, the inhibition was 1.89% (inactive).

As to `Cc1ccc(C)c(-n2ccnc2SCC(N)=O)c1`, the inhibition is -0.0657% (inactive).

Regarding `CCN1C[C@@H]2[C@@H]3C(=O)N(C)C(=O)[C@@H]3[C@](C)(C1=O)N2C(=O)c1ccccc1`, the inhibition was -2.13% (inactive).

Take `CCOc1cc(C(=O)Nc2c(C)ccc3nsnc23)cc(OCC)c1OCC`: the inhibition was -1.85% (inactive).

In the case of `O=C1COc2c1ccc(O)c2O`, the inhibition was 105% (active).

As to `CC1(C)N=C(c2ccccn2)C(C)(C)N1O`, the inhibition was 0.432% (inactive).

On to `COc1cccc(N2CC(NS(=O)(=O)c3ccc(Cl)cc3)CC2=O)c1` (configuration not stated), for which the inhibition is -1.06% (inactive).

Take `O=C(O)CCn1c(SCc2cc(=O)n3ccccc3n2)nc2ccsc2c1=O`: the inhibition is 0.383% (inactive).

Consider `CS(=O)(=O)c1ccc2nnn(OCC(=O)Nc3cccc(C#N)c3)c2c1`, for which the inhibition was 0.484% (inactive).

Take `O=C1Nc2cc(C(=O)N3CCC(N4CCCCC4)CC3)ccc2S/C1=C\c1ccccc1`: the inhibition was -4.28% (inactive).

Values taken from PubChem BioAssay AID504423 (Broad Institute, 2011).
